Results as given in PubChem BioAssay (EPA / NIEHS).
Records with an inconclusive call do not appear. Active and inactive are the calls of the source. Rule for the calls, unless noted: active = hit-call score of the fitted dose curve at least 0.9, where 1 is the maximum; inconclusive = response in the unintended direction; inactive = score below 0.9.

Columns and labels:
[1] = molecular target: Cellular tumor antigen p53 (Homo sapiens) (UniProt P04637); experiment: TOX21_p53_BLA_p2_ratio: Tox21 HCT-116 p53 Agonism Beta-lactamase Assay, Ratio, Phase 2 (AID 2283592)
Sequence of Cellular tumor antigen p53 (Homo sapiens) (P04637 whole entry, looked up): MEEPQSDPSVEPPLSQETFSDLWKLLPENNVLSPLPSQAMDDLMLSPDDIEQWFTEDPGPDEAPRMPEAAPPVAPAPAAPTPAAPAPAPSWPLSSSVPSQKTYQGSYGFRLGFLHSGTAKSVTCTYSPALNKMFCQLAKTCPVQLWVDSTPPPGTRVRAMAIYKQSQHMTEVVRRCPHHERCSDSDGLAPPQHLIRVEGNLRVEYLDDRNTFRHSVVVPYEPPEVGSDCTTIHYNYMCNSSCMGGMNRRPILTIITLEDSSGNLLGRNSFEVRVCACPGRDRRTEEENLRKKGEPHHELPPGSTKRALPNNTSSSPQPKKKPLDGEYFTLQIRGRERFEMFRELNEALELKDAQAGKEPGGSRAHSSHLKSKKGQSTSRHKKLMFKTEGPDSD
How it was run: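 HCT116 cells carrying a p53-responsive beta-lactamase reporter were plated, incubated 5 h at 37C, then dosed with compounds in DMSO (217-fold dilution) for 16 h. CCF4-AM substrate was added for 2 h at room temperature; the 460/530 nm emission ratio gave gain-of-signal activity relative to DMSO.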

[2] = molecular target: Cellular tumor antigen p53 (Homo sapiens) (UniProt P04637); experiment: TOX21_p53_BLA_p3_ratio: Tox21 HCT-116 p53 Agonism Beta-lactamase Assay, Ratio, Phase 3 (AID 2283596)
How it was run: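 HCT116 p53-bla cells (4000/well) given compound in DMSO (217-fold dilution) after 5 h, incubated 16 h at 37C. CCF4-AM substrate 2 h at room temperature; 460/530 nm emission ratio, gain fitted against DMSO.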

[3] = molecular target: Cellular tumor antigen p53 (Homo sapiens) (UniProt P04637); experiment: TOX21_p53_BLA_p5_ratio: Tox21 HCT-116 p53 Agonism Beta-lactamase Assay, Ratio, Phase 5 (AID 2283599)
How it was run: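 HCT-116 p53-bla cells (4000/well) plated 5 h, dosed with compound (217-fold DMSO dilution) for 16 h at 37 C; CCF4-AM substrate 2 h at room temperature. Activity is the 460/530 nm emission ratio (405 nm excitation), fitted in gain-of-signal direction versus DMSO.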

[4] = TOX21_p53_BLA_p5_viability: Viability Assessment in the Tox21 HCT-116 p53 Agonism Beta-lactamase Assay, Phase 5 (AID 2283600)
How it was run: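 Cells were plated at 4000/well, rested 5 h at 37C, then given compounds in DMSO (217-fold dilution) for 16 h at 37C, 5% CO2. Following the CCF4-AM beta-lactamase read, CellTiter-Glo was added and luminescence was read after 30 min at room temperature.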

[5] = molecular target: Cellular tumor antigen p53 (Homo sapiens) (UniProt P04637); experiment: TOX21_p53_BLA_p4_ratio: Tox21 HCT-116 p53 Agonism Beta-lactamase Assay, Ratio, Phase 4 (AID 2283601)
How it was run: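 HCT-116 p53 beta-lactamase reporter cells (4000/well) preincubated 5 h, then compound (217-fold dilution of DMSO stock) for 16 h at 37C. CCF4-AM substrate added 2 h at room temperature; 460/530 nm emission ratio fitted upward versus DMSO.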

[6] = CCTE_Harrill_HTTr_Viability_MCF7: CCTE's 6-hour Cell Viability Assessment for the High-Throughput Transcriptomics (HTTr) Platform, in MCF-7 cells cultured in DMEM + 10% fetal bovine serum, Harrill Lab (AID 2284010; active = hit-call score of the fitted dose curve at least 0.9, where 1 is the maximum; inactive = score below 0.9)
How it was run: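 Viability measured through PI dye exclusion by high-content imaging at 6 h post-dosing.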

[7] = CCTE_Harrill_HTTr_Apoptosis_MCF7: CCTE's 6-hour Apoptosis Assessment for the High-Throughput Transcriptomics (HTTr) Platform, in MCF-7 cells cultured in DMEM + 10% fetal bovine serum, Harrill Lab (AID 2284011; active = hit-call score of the fitted dose curve at least 0.9, where 1 is the maximum; inactive = score below 0.9)
How it was run: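 MCF-7 cells in DMEM + 10% fetal bovine serum were exposed to chemicals for 6 hours over an eight-point dilution series. Caspase-3/7 activation was imaged by high content imaging with CellEvent Caspase 3/7 Green; bidirectional fitting used DMSO as baseline.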

[8] = CCTE_Harrill_HTTr_CellCount_MCF7: CCTE's Cell Proliferation Assessment for the High-Throughput Transcriptomics (HTTr) Platform, Harrill Lab (AID 2284012);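 note: count of Hoechst-stained nuclei per well by high-content imaging in MCF-7 cells; cells exposed to compound for six hours; intended direction is loss of nuclei count meaning fewer cells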
How it was run: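 Nuclei counting (Hoechst, high content imaging) in MCF-7 after a 6 h treatment at eight concentrations. Activity fitted bidirectionally, DMSO as negative control.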

Measured: AC50

S=C=NCc1ccccc1
inactive: [1] | [3] | [4] | [5]
active: [2] 42.9 µM

CCOc1cc(OP(=S)(OC)OC)nc(CC)n1
inactive: [1] | [2] | [5]

O=Cc1ccc(Cl)cc1Cl
inactive: [1] | [2] | [3] | [4] | [5]

Cc1ccc2cc(C)ccc2c1
inactive: all assays above

Cc1cccc(C#N)c1
inactive: [1] | [2] | [3] | [4] | [5]
